Values joined by “and” are separate entries in the source; they are usually repeats but may differ in a detail not shown here. Equal entries are not always repeated. Results filed as inconclusive are left out. More than one record can exist for a structure, and the calls need not agree. Active and inactive are the calls of the source. Rule for the calls: active = hit-call score of the fitted dose curve at least 0.9, where 1 is the maximum; inconclusive = response in the unintended direction; inactive = score below 0.9.
What follows are compounds tested against mouse Estrogen Receptor alpha (Era), Esr1 (gene 13982) (UniProt P19785) (assay: NVS_NR_mERa: NovaScreen (NVS) Nuclear Receptor Binding Assay for mouse Estrogen Receptor alpha (Era) (AID 2283378);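 note: hit means loss of bound radioligand signal relative to DMSO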).
Experimental: NVS_NR_mERa is a biochemical, single-readout assay that uses extracted gene-proteins in a cell-free assay. Measurements were taken 18 hours after chemical dosing in a 96-well plate.NVS_NR_mERa is one of one assay component(s) measured or calculated from the NVS_NR_mERa assay. It is designed to make measurements of radioligand binding, a form of binding reporter, as detected with scintillation counting signals by Filter-based radiodetection technology.Data from the assay component NVS_NR_mERa was analyzed into 1 assay endpoint. This assay endpoint, NVS_NR_mERa, was analyzed in the positive analysis fitting direction relative to DMSO as the negative control and baseline of activity. Using a type of binding reporter, loss-of-signal activity can be used to understand changes in the binding as they relate to the gene Esr1. Furthermore, this assay endpoint can be referred to as a primary readout, because the performed assay has only produced 1 assay endpoint. To generalize the intended target to other relatable targets, this assay endpoint is annotated to the nuclear receptor intended target family, where the subfamily is steroidal.
Binding assays used specific radioligands (tritiated, iodinated) with non-radioactive competitive displacement ligands in agonist or antagonist protocols (as indicated) and various reference compounds and inhibitors to titrate specific binding to receptors and transporters. Most enzyme assays (CYPs, kinases, phosphatases, proteases, HDACs) used recombinant protein and specific substrates (fluorescence mostly, some colorimetric and radioactive) and inhibitors, followed by a biochemical separation of substrate and product. All assays for the biochemical HTS were initially run in duplicate at a single concentration (10 uM for CYP450 assays and 25 uM for all others). […] Each assay was run with positive and negative controls, and concurrent controls on every plate. The follow-up (secondary) screen tested active chemical-pairs in concentration series, as well as a few additional assays not tested in the primary screen, some selected negative inactives, and several cases re-run in the concentration series for confirmatory purposes.

mouse Estrogen Receptor alpha (Era), Esr1 (gene 13982), sequence (P19785 whole entry, looked up): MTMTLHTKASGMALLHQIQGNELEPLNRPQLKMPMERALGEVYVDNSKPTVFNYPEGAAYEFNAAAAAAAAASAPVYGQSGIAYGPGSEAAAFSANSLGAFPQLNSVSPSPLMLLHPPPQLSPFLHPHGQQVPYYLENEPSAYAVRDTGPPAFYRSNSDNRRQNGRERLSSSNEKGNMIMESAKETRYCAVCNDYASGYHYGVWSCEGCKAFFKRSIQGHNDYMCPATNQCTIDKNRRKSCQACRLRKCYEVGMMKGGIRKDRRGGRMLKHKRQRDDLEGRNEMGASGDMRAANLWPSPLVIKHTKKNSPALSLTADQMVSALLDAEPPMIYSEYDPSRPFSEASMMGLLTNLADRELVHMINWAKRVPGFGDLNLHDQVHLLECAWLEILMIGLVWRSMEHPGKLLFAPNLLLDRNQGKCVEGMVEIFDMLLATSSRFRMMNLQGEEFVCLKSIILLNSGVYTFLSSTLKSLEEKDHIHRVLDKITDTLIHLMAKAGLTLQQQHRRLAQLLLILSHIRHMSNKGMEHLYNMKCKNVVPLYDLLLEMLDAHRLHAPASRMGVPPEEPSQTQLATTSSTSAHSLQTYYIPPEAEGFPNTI

Structure (SMILES)	AC50	outcome
CC(c1ccc(O)cc1)(c1ccc(O)cc1)c1ccc(O)cc1	768 nM (active)	–
CCOC(=O)C(O)(c1ccc(Cl)cc1)c1ccc(Cl)cc1	–	inactive
Clc1ccc(C(c2ccccc2Cl)C(Cl)(Cl)Cl)cc1 (stereo not drawn)	51.7 nM (active)	inactive
Cc1cc(-c2ccc(N)c(C)c2)ccc1N	999 nM (active)	inactive
ClC(Cl)=C(c1ccc(Cl)cc1)c1ccc(Cl)cc1	–	inactive
CCCCCCOC(=O)c1ccccc1C(=O)OCCCCCC	–	inactive
CC(C)(c1ccccc1)c1ccc(O)cc1	2.98 µM (active) and 11 µM (active)	inactive
CCCCCCCCCc1ccc(O)cc1	–	inactive
CCCN(CCC)N=O	–	inactive
C[C@]12CCC(=O)C=C1CC[C@@H]1[C@@H]2CC[C@@]2(C)[C@H]1CC[C@]2(C)O	–	inactive
CCOCCOC(C)=O	–	inactive
Oc1ccc(Cl)cc1Cl	–	inactive
CC(C)(O)C(=O)Nc1ccc([N+](=O)[O-])c(C(F)(F)F)c1	2700 nM (active)	inactive
CCC(=O)O[C@H]1CC[C@H]2[C@@H]3CCC4=CC(=O)CC[C@]4(C)[C@H]3CC[C@]12C	–	inactive
NS(=O)(=O)C(F)(F)C(F)(F)C(F)(F)C(F)(F)C(F)(F)C(F)(F)C(F)(F)C(F)(F)F	–	inactive
Cc1cc(O)ccc1Cl	–	inactive
O=C(O)C(F)(F)C(F)(F)C(F)(F)C(F)(F)C(F)(F)C(F)(F)C(F)(F)C(F)(F)C(F)(F)F	–	inactive
ClC1=C(Cl)[C@]2(Cl)[C@@H]3[C@H]4C[C@H]([C@@H]5O[C@H]45)[C@@H]3[C@@]1(Cl)C2(Cl)Cl	–	inactive
C=CC(=O)NCNC(=O)C=C	–	inactive
Oc1c(Cl)c(Cl)c(Cl)c(Cl)c1Cl	–	inactive
CC(C)C(=O)OCC(C)(C)C(OC(=O)C(C)C)C(C)C (stereo not drawn)	–	inactive
CCCCCCCCCC[N+](C)(C)CCCCCCCCCC	5550 nM (active)	–
O=C(O)C(F)(F)C(F)(F)C(F)(F)C(F)(F)C(F)(F)C(F)(F)C(F)(F)C(F)(F)F	–	inactive
CCCCCCCCOC(=O)c1ccccc1C(=O)OCCCCCCCC	–	inactive
